This is part of a sample that, as a whole, favours compounds with a hit. Of some 79,000 tested, about 15% had one in any assay. Values without a mark were called inactive. The source made the active and inactive calls. No stated cut-off is given here; in the data, active means growth inhibition above about 70%; inactive means the rest.
Key:
[1] = NCI Yeast Anticancer Drug Screen. Data for the rad50 strain (AID 155);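 further: 0% = growth of vehicle-only cultures of the same strain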; settings: S. cerevisiae rad50 strain growth inhibition; at 50.0 µM; stronger effect = higher value
Summary of the method: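 Growth of the mutant yeast was measured after compound exposure and referenced to vehicle-treated cultures.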

[2] = NCI Yeast Anticancer Drug Screen. Data for the mec2-1 strain (AID 157); settings: S. cerevisiae mec2-1 strain, at 50.0 µM, stronger effect = higher value
Summary of the method: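 Using mec2-1 yeast: add compound, measure growth, express inhibition versus vehicle-treated cultures.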

[3] = NCI Yeast Anticancer Drug Screen. Data for the sgs1 mgt1 strain (AID 161);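 further: 0% = growth of cultures given vehicle only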; settings: S. cerevisiae sgs1 mgt1 strain, at 50.0 µM, stronger effect = higher value
Summary of the method: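 Growth of a repair-deficient yeast mutant was monitored after compound treatment and expressed as inhibition relative to vehicle-treated cultures.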

[4] = NCI Yeast Anticancer Drug Screen. Data for the cln2 rad14 strain (AID 165);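 further: 0% = growth equal to vehicle treated cultures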; settings: S. cerevisiae cln2 rad14 strain, at 50.0 µM, stronger effect = higher value
Summary of the method: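 Yeast strain cln2 rad14, bearing defects in cell cycle control and DNA repair, serves as the test system; values reflect growth inhibition compared with vehicle.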

[5] = NCI Yeast Anticancer Drug Screen. Data for the bub3 strain (AID 167); settings: S. cerevisiae bub3 mutant strain, at 50.0 µM, stronger effect = higher value
Summary of the method: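 Whole-cell yeast assay. The mutant strain was incubated with compounds, and growth inhibition was determined by comparison with vehicle-treated cells.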

[6] = NCI Yeast Anticancer Drug Screen. Data for the mlh1 rad18 strain (AID 175); settings: S. cerevisiae mlh1 rad18 strain growth inhibition; at 50.0 µM; stronger effect = higher value
Summary of the method: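 Steps: expose repair-defective yeast to compound; measure growth; express inhibition against vehicle-treated controls.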

Structure (SMILES): CC1=C(CCCO)/C(=N\O)CCC1
- growth inhibition [1]: 3.75%
- growth inhibition [2]: -1.75%
- growth inhibition [3]: -3%
- growth inhibition [4]: -30.4%
- growth inhibition [5]: 17.5%
- growth inhibition [6]: -28%

Structure (SMILES): CN(C)Cc1cc(C(C)(C)C)cc(CNC2CCCCC2)c1O
- growth inhibition [1]: -2.9%
- growth inhibition [2]: -6.45%
- growth inhibition [3]: -26.9%
- growth inhibition [4]: -6.4%
- growth inhibition [5]: -24.4%
- growth inhibition [6]: 19.9%

Structure (SMILES): CN1N=C(c2ccncc2)OC1c1ccc(C(F)(F)F)cc1 (configuration not stated)
- growth inhibition [1]: 13.9%
- growth inhibition [2]: -20.6%
- growth inhibition [3]: 1.35%
- growth inhibition [4]: 11.3%
- growth inhibition [5]: -19.6%
- growth inhibition [6]: -12.5%

Structure (SMILES): CCOc1ccc(NCC(=O)N2CC(=O)Nc3ccccc32)cc1
- growth inhibition [1]: -19.6%
- growth inhibition [2]: -21.9%
- growth inhibition [3]: -40.4%
- growth inhibition [4]: -5.15%
- growth inhibition [5]: -42.2%
- growth inhibition [6]: -35.2%

Structure (SMILES): CC(=O)Oc1ccc[nH]c1=O
- growth inhibition [1]: 5.25%
- growth inhibition [2]: -22.1%
- growth inhibition [3]: 0.9%
- growth inhibition [4]: 24.6%
- growth inhibition [5]: 14.3%
- growth inhibition [6]: 2.4%

Structure (SMILES): COc1ccc(C(=O)CCC(=O)O)c(C)c1
- growth inhibition [1]: 7.45%
- growth inhibition [2]: 13.1%
- growth inhibition [3]: -0.85%
- growth inhibition [4]: 1.55%
- growth inhibition [5]: 19.6%
- growth inhibition [6]: 5.25%

Structure (SMILES): CC(C)CC(C)OC(=O)CC(CC(=O)OC(C)CC(C)C)C(=O)OC(C)CC(C)C (configuration not stated)
- growth inhibition [1]: -6.8%
- growth inhibition [2]: -17.1%
- growth inhibition [3]: -13.1%
- growth inhibition [4]: 26.2%
- growth inhibition [5]: 20.9%
- growth inhibition [6]: -4.15%

Structure (SMILES): COc1cc2c(c([N+](=O)[O-])c1)NC(=O)CC(C)S2 (configuration not stated)
- growth inhibition [1]: -48.8%
- growth inhibition [2]: -6.25%
- growth inhibition [3]: 21.9%
- growth inhibition [4]: -9.4%
- growth inhibition [5]: 17.4%
- growth inhibition [6]: -3.45%

Structure (SMILES): Fc1ccc(Cl)c2cccnc12
- growth inhibition [1]: 2.75%
- growth inhibition [2]: 9.85%
- growth inhibition [3]: -6%
- growth inhibition [4]: -33.7%
- growth inhibition [5]: 3.95%
- growth inhibition [6]: 8.1%

Structure (SMILES): CCOC(=O)NC(NC(=O)OCC)c1ccc2c(c1)OCO2
- growth inhibition [1]: -38.5%
- growth inhibition [2]: 17.4%
- growth inhibition [3]: 17.1%
- growth inhibition [4]: -11.8%
- growth inhibition [5]: 5.75%
- growth inhibition [6]: 3.8%

Structure (SMILES): O=C1c2cccc3cc([N+](=O)[O-])cc(c23)C(=O)N1CCNCCNCCNCCN1C(=O)c2cccc3cc([N+](=O)[O-])cc(c23)C1=O
- growth inhibition [1]: 86% (active)
- growth inhibition [2]: 89% (active)
- growth inhibition [3]: 89.3% (active)
- growth inhibition [4]: 90.2% (active)
- growth inhibition [5]: 89.2% (active)
- growth inhibition [6]: 90.9% (active)

Structure (SMILES): O=c1[nH]c(Sc2ccccc2)nc2ccccc12
- growth inhibition [1]: 15.7%
- growth inhibition [2]: 9.45%
- growth inhibition [3]: 13.1%
- growth inhibition [4]: -58.1%
- growth inhibition [5]: 18.2%
- growth inhibition [6]: 7.25%

Structure (SMILES): CCOc1ccc2nc(/C=C/c3ccccc3)ccc2c1
- growth inhibition [1]: 13.9%
- growth inhibition [2]: -3.65%
- growth inhibition [3]: 13.8%
- growth inhibition [4]: -3.75%
- growth inhibition [5]: 9.85%
- growth inhibition [6]: 14.8%

Structure (SMILES): O=C1NC(CN2CCCCC2)C(=O)NC1CN1CCCCC1 (configuration not stated)
- growth inhibition [1]: -1.1%
- growth inhibition [2]: -13.4%
- growth inhibition [3]: 8.7%
- growth inhibition [4]: -8.7%
- growth inhibition [5]: -20.1%
- growth inhibition [6]: 0%

Structure (SMILES): O=[N+]([O-])c1cc2c(c([N+](=O)[O-])c1)Nc1cc(Cl)ccc1O2
- growth inhibition [1]: 1.6%
- growth inhibition [2]: 19.8%
- growth inhibition [3]: 17.6%
- growth inhibition [4]: 11.8%
- growth inhibition [5]: 4.4%
- growth inhibition [6]: 26.9%

Structure (SMILES): N#CC(CCc1nc(N)nc(N)n1)(CCc1nc(N)nc(N)n1)c1ccccc1
- growth inhibition [1]: -6.7%
- growth inhibition [2]: -19.1%
- growth inhibition [3]: 1.9%
- growth inhibition [4]: -45.7%
- growth inhibition [5]: -1.2%
- growth inhibition [6]: -14.9%

Structure (SMILES): O=C(NCCCN1CCCCCC1)C(c1ccccc1)C1CCCCC1 (configuration not stated)
- growth inhibition [1]: 25.3%
- growth inhibition [2]: -16.4%
- growth inhibition [3]: 49.4%
- growth inhibition [4]: 13.9%
- growth inhibition [5]: 14.6%
- growth inhibition [6]: 36.1%

Structure (SMILES): CCOc1cc2c(cc1OC)c[n+](C)c1c3cc(OC)c(OC)cc3ccc21
- growth inhibition [1]: 22.5%
- growth inhibition [2]: 10.9%
- growth inhibition [3]: 15%
- growth inhibition [4]: -2.1%
- growth inhibition [5]: -6.05%
- growth inhibition [6]: 14.6%

Structure (SMILES): COc1cccc(OC(=O)Nc2cccc(Cl)c2)c1
- growth inhibition [1]: 38.2%
- growth inhibition [2]: 38.4%
- growth inhibition [3]: 49.4%
- growth inhibition [4]: 38.8%
- growth inhibition [5]: 41.5%
- growth inhibition [6]: 51.6%

Structure (SMILES): O=C(Nc1cccc2ccccc12)ON1C(=O)c2ccccc2C1=O
- growth inhibition [1]: -6.6%
- growth inhibition [2]: -39.6%
- growth inhibition [3]: -0.1%
- growth inhibition [4]: 12.5%
- growth inhibition [5]: -5.7%
- growth inhibition [6]: -2.4%

Structure (SMILES): NNC(=S)N/N=C(/C(=O)Nc1cc(Cl)ccc1Cl)C1C(=O)Nc2ccccc2S1=O (configuration not stated)
- growth inhibition [1]: -21.8%
- growth inhibition [2]: -32.6%
- growth inhibition [3]: -5.1%
- growth inhibition [4]: -28.6%
- growth inhibition [5]: -6.6%
- growth inhibition [6]: -0.35%

Structure (SMILES): CCN(CC)CCSc1cc(C)c2ccc(N)nc2n1
- growth inhibition [1]: -5.65%
- growth inhibition [2]: -24%
- growth inhibition [3]: 6.6%
- growth inhibition [4]: 15.1%
- growth inhibition [5]: 8.6%
- growth inhibition [6]: -1.1%

Structure (SMILES): COc1ccc(Nc2nc3ccccc3nc2-c2cccs2)cc1
- growth inhibition [1]: 5.2%
- growth inhibition [2]: -3.8%
- growth inhibition [3]: 23.5%
- growth inhibition [4]: -1.45%
- growth inhibition [5]: 14.3%
- growth inhibition [6]: 17.3%

Structure (SMILES): CCN(CC)CCCN1CC(=O)N2CCCCN2C(=O)C1
- growth inhibition [1]: 28.8%
- growth inhibition [2]: -3.6%
- growth inhibition [3]: 13.4%
- growth inhibition [4]: 6.15%
- growth inhibition [5]: 3.05%
- growth inhibition [6]: 8.9%

Structure (SMILES): O=[N+]([O-])c1ccc2c(N3CCC(CCCC4CCN(c5ncnc6cc([N+](=O)[O-])ccc56)CC4)CC3)ncnc2c1
- growth inhibition [1]: 2.55%
- growth inhibition [2]: -16.7%
- growth inhibition [3]: 39%
- growth inhibition [4]: 19.2%
- growth inhibition [5]: -10.8%
- growth inhibition [6]: -2.9%

Structure (SMILES): CSc1n[nH]c(-c2cccs2)n1
- growth inhibition [1]: -6.6%
- growth inhibition [2]: -15.7%
- growth inhibition [3]: 19.9%
- growth inhibition [4]: -8.3%
- growth inhibition [5]: -6.35%
- growth inhibition [6]: -0.9%

Structure (SMILES): O=C(O)c1c[nH]c2c([N+](=O)[O-])cccc2c1=O
- growth inhibition [1]: 40.4%
- growth inhibition [2]: 16.5%
- growth inhibition [3]: 30.7%
- growth inhibition [4]: 8.5%
- growth inhibition [5]: 13.6%
- growth inhibition [6]: 28.4%

Structure (SMILES): C=C1C2CCC3(CCC4C5(C)CCCC4(CN(C(C)=O)C5)C3C2)C1O (configuration not stated)
- growth inhibition [1]: 11.2%
- growth inhibition [2]: -5.1%
- growth inhibition [3]: 10.3%
- growth inhibition [4]: 1.4%
- growth inhibition [5]: 6.25%
- growth inhibition [6]: 8.95%

Structure (SMILES): Nc1nc(N)c(CCCCc2ccc([N+](=O)[O-])cc2)c(N)n1
- growth inhibition [1]: -1.05%
- growth inhibition [2]: 21.1%
- growth inhibition [3]: 24.1%
- growth inhibition [4]: -9.95%
- growth inhibition [5]: -1.4%
- growth inhibition [6]: -21.3%

Structure (SMILES): Nc1c(S(=O)(=O)O)cc2cc(S(=O)(=O)O)ccc2c1N
- growth inhibition [1]: 9.9%
- growth inhibition [2]: -12.6%
- growth inhibition [3]: 6%
- growth inhibition [4]: -15.7%
- growth inhibition [5]: 17.8%
- growth inhibition [6]: 24.9%

Structure (SMILES): COc1ccc2c(c1)C1(C)CCCC(C)(C=O)C1CC2 (configuration not stated)
- growth inhibition [1]: 5.5%
- growth inhibition [2]: -2.75%
- growth inhibition [3]: -3.65%
- growth inhibition [4]: -1.25%
- growth inhibition [5]: 10.4%
- growth inhibition [6]: 4.75%

Structure (SMILES): CCOC(=O)N/C=C/C(C)=O
- growth inhibition [1]: -31.1%
- growth inhibition [2]: -14.2%
- growth inhibition [3]: -1.5%
- growth inhibition [4]: -29.4%
- growth inhibition [5]: -6.35%
- growth inhibition [6]: -14.5%

Structure (SMILES): CCCCCCCN=C(N)CSSCC(N)=NCCCCCCC
- growth inhibition [1]: 98.9% (active)
- growth inhibition [2]: 99% (active)
- growth inhibition [3]: 99.3% (active)
- growth inhibition [4]: 98.7% (active)
- growth inhibition [5]: 98.9% (active)
- growth inhibition [6]: 99.2% (active)

Structure (SMILES): OCC(O)c1ccccn1 (configuration not stated)
- growth inhibition [1]: 5.5%
- growth inhibition [2]: -18.8%
- growth inhibition [3]: 6.65%
- growth inhibition [4]: -1.45%
- growth inhibition [5]: 2.55%
- growth inhibition [6]: 6.2%

Structure (SMILES): Nc1ccc(CCCCOc2ccccc2)cc1
- growth inhibition [1]: 98.6% (active)
- growth inhibition [2]: 99% (active)
- growth inhibition [3]: 98.5% (active)
- growth inhibition [4]: 98.5% (active)
- growth inhibition [5]: 99% (active)
- growth inhibition [6]: 98.4% (active)

Structure (SMILES): COc1cc([N+](=O)[O-])c(OC)cc1Nc1ccccc1C(=O)O
- growth inhibition [1]: 13.1%
- growth inhibition [2]: -12.8%
- growth inhibition [3]: 22.1%
- growth inhibition [4]: 18.2%
- growth inhibition [5]: 29.4%
- growth inhibition [6]: 16%

Structure (SMILES): O=C1CSC=C(c2ccccc2)O1
- growth inhibition [1]: 4.45%
- growth inhibition [2]: 4.4%
- growth inhibition [3]: -4.7%
- growth inhibition [4]: -40.8%
- growth inhibition [5]: -0.5%
- growth inhibition [6]: -19.4%
